This passage reports AC50 and outcome results from PubChem BioAssay (EPA / NIEHS).

The test system of assay [1] is chicken Androgen Receptor (AR), gene 422165. Put plainly: ATG_chAR_XSP1: Attagene TRANS-FACTORIAL Multi-Species (XSP1) HepG2 Assay for chicken Androgen Receptor (AR) (AID 2283768). The method in brief:
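HepG2 cells transiently transfected with multiplexed GAL4-UAS reporter units expressing chimeric chicken AR-Gal4; 3 nM 6-alpha-fluorotestosterone for partial AR stimulation; 24 h after dosing, reporter mRNA by RT-PCR and capillary electrophoresis, gain-of-signal versus DMSO.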

Assay [2] deals with frog Androgen Receptor (AR), gene 399456. Put plainly: ATG_frAR_XSP1: Attagene TRANS-FACTORIAL Multi-Species (XSP1) HepG2 Assay for frog Androgen Receptor (AR) (AID 2283770). The method, then:
ATG_XSP1_multi-species_TRANS is a cell-based, multiplexed assay created by modifying the existing Attagene TRANS-FACTORIAL system to include a panel of nuclear receptors from some or all the following species: human (Homo sapiens), mouse (Mus musculus), frog (Xenopus laevis), zebrafish (Danio rerio), chicken (Gallus gallus), and turtle (Chrysemys picta). The ECOTOX-FACTORIAL format uses HepG2, a human liver cell line, with measurements taken at 24 hours after chemical dosing in a 24-well plate. Xsp1 included 3 nM 6-alpha-fluorotestosterone to partially stimulate the androgen receptor.ATG_frAR_XSP1 is one of 29 assay components measured or calculated from the ATG_XSP1_multi-species_TRANS assay. It is designed to make measurements of mRNA induction, a form of inducible reporter, as detected with fluorescence intensity signals by Reverse transcription polymerase chain reaction (RT-PCR) and Capillary electrophoresis technology.The assay endpoint ATG_frAR_XSP1 was analyzed in the positive analysis fitting direction relative to DMSO as the negative control and baseline of activity. […] Furthermore, this assay endpoint can be referred to as a primary readout, because this assay has produced multiple assay endpoints where this one serves a reporter gene function. […]

In assay [3] the target is zebrafish Estrogen Receptor (ESR1), esr1 (gene 259252) (UniProt P57717). Put plainly: ATG_zfER1_XSP1: Attagene TRANS-FACTORIAL Multi-Species (XSP1) HepG2 Assay for zebrafish Estrogen Receptor (ESR1) (AID 2283772). A digest of the protocol: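 Exogenous chimeric receptor-GAL4 activity is measured in transiently transfected human HepG2 liver cells after 24 h compound exposure. Reporter transcripts are detected by RT-PCR and fluorescent capillary electrophoresis, analysed for signal gain relative to DMSO.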

The test system of assay [4] is zebrafish Estrogen Receptor (ESR2B), gene 317733. Put plainly: ATG_zfER2b_XSP1: Attagene TRANS-FACTORIAL Multi-Species (XSP1) HepG2 Assay for zebrafish Estrogen Receptor (ESR2B) (AID 2283773). The method in brief:
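HepG2 cells transiently transfected with multiple GAL4-UAS reporter units expressing chimeric zebrafish ER2b-Gal4; 24 h chemical exposure with 3 nM 6-alpha-fluorotestosterone present. Reporter mRNA measured by RT-PCR and capillary electrophoresis; gain of signal fitted versus DMSO.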

The subject of assay [5] is frog Estrogen Receptor (ESR2), gene 100174814. Put plainly: ATG_frER2_XSP1: Attagene TRANS-FACTORIAL Multi-Species (XSP1) HepG2 Assay for frog Estrogen Receptor (ESR2) (AID 2283774). A digest of the protocol:
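HepG2 cells transiently transfected with GAL4-UAS multiplexed reporter units expressing chimeric NR-Gal4 proteins; reporter mRNA measured 24 h after dosing by RT-PCR, FAM labeling, HpaI digestion and capillary electrophoresis. Gain-of-signal relative to DMSO; 3 nM 6-alpha-fluorotestosterone present.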

Assay [6] concerns frog Estrogen Receptor (ESR1), gene 398734. Put plainly: ATG_frER1_XSP1: Attagene TRANS-FACTORIAL Multi-Species (XSP1) HepG2 Assay for frog Estrogen Receptor (ESR1) (AID 2283777). A digest of the protocol: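 Read-out: fluorescent reporter mRNA via RT-PCR, HpaI digestion and capillary electrophoresis, after 24 h chemical exposure of transiently transfected human HepG2 cells expressing exogenous NR-Gal4 chimeras. DMSO served as baseline for positive-direction fitting.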

For assay [7], the system named is zebrafish Estrogen Receptor (ESR2A), gene 317734. Put plainly: ATG_zfER2a_XSP1: Attagene TRANS-FACTORIAL Multi-Species (XSP1) HepG2 Assay for zebrafish Estrogen Receptor (ESR2A) (AID 2283778). The method in brief:
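HepG2 cells transiently transfected with multiplexed GAL4-UAS reporter units and chimeric NR-GAL4 receptors; 24 h compound exposure with 3 nM 6-alpha-fluorotestosterone present. Reporter mRNA quantified by RT-PCR and capillary electrophoresis, gain-of-signal fitted relative to DMSO.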

In assay [8] the target is chicken Estrogen Receptor (ESR1), ESR1 (gene 396099) (UniProt P06212). Put plainly: ATG_chERa_XSP1: Attagene TRANS-FACTORIAL Multi-Species (XSP1) HepG2 Assay for chicken Estrogen Receptor (ESR1) (AID 2283779). A digest of the protocol:
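HepG2 cells transiently transfected with multiplexed GAL4-UAS reporter units expressing chimeric NR-Gal4 proteins; 3 nM 6-alpha-fluorotestosterone present. Reporter mRNA measured 24 h after dosing by RT-PCR, FAM labelling, HpaI digest and capillary electrophoresis; gain of signal versus DMSO.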

Assay [9] concerns the target Estrogen receptor (Homo sapiens) (UniProt P03372). Put plainly: ATG_hERa_XSP1: Attagene TRANS-FACTORIAL Multi-Species (XSP1) HepG2 Assay for human Estrogen Receptor (ESR1) (AID 2283780). A digest of the protocol:
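HepG2 cells transiently transfected with GAL4-UAS reporter units and chimeric NR-Gal4 constructs; 24 h after dosing, reporter mRNA quantified by RT-PCR and capillary electrophoresis. Medium contained 3 nM 6-alpha-fluorotestosterone; activity fitted as gain-of-signal versus DMSO.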

Assay [10] relates to turtle Estrogen Receptor (ESR1), gene 101933533. Put plainly: ATG_trERa_XSP1: Attagene TRANS-FACTORIAL Multi-Species (XSP1) HepG2 Assay for turtle Estrogen Receptor (ESR1) (AID 2283781). A digest of the protocol: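 HepG2 cells transiently transfected with GAL4-UAS reporter units and chimeric NR-Gal4 constructs, dosed for 24 h with 3 nM 6-alpha-fluorotestosterone present. Reporter mRNA was quantified by RT-PCR, fluorescent labelling and capillary electrophoresis, with gain of signal fitted relative to DMSO.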

For assay [11], the system named is Thyroperoxidase (TPO), gene 54314. Put plainly: CCTE_Simmons_AUR_rTPO: CCTE's Amplex UltraRed Assay for Thyroperoxidase (TPO) Inhibition, Simmons Lab (AID 2283662).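 As to AC50: potency for loss of signal meaning inhibition of peroxidase activity.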 The method in brief:
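Rat thyroid microsomes (5 ug protein) with 25 uM Amplex UltraRed and 300 uM H2O2 in 200 mM phosphate buffer, 30 min at 37C in dark; fluorescence 544/590 nm. Eight concentrations, 5 nM–87.5 uM final, 0.5% DMSO, triplicate biological replicates.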

Assay [12] is described as follows: CCTE_Simmons_CellTiterGLO_HEK293T: Viability Assessment in CCTE's Assays for Thyroperoxidase (TPO) Inhibition, Simmons Lab (AID 2283665).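 As to AC50: cells exposed to compound for 24 h before readout; actives reduce ATP signal below DMSO vehicle meaning cytotoxicity.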 A digest of the protocol:
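HEK293T, 10 000 cells/well, DMEM + 1% FBS; 8-pt titration 5 nM–87.5 uM [final], 0.5% DMSO; 24 hr, 37C, 5% CO2; CellTiter-Glo luminescence; n=3 biological replicates.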

In assay [13] the target is Luciferin 4-monooxygenase (Photinus pyralis) (UniProt P08659). Put plainly: CCTE_Simmons_QuantiLum_inhib_2: CCTE's Firefly Luciferase Inhibition Assay, Simmons Lab (AID 2283767).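 As to AC50: potency for inhibitors that lower luciferase luminescence relative to DMSO.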 The method in brief: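 Luminescence loss relative to DMSO vehicle defines inhibition; detection reagent containing 150 uM D-luciferin and 147 uM dATP (final, pH 7.8) is injected immediately before each read. Enzyme is preincubated with an 8-point titration (5 nM–87.5 uM final) for 30 min at 37C.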

Assay [14] in a line: ACEA_AR_agonist_AUC_viability: ACEA Biosciences xCELLigence Real-Time Cell Analysis on Androgen Receptor Agonism for Viability (AID 2283775).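 As to AC50: viability read 80 hours after compound addition.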 The method in brief: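 Real-time impedance tracking of 22Rv1 growth, readings every 5 min for 5 h then hourly; area-under-curve viability endpoint at 80 hours, relative to DMSO. Compounds at eight concentrations, 1:4 steps, top 100 uM, n = 2.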

Assay [15] is described as follows: ACEA_AR_antagonist_AUC_viability: ACEA Biosciences xCELLigence Real-Time Cell Analysis on Androgen Receptor Antagonism for Viability (AID 2283776).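 Also: hits lower the growth signal relative to DMSO meaning cytotoxicity.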 A digest of the protocol: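 22Rv1 human prostate cancer cells were seeded on electrode plates, monitored overnight, then exposed to eight 1:4 dilutions from 100 uM final. Impedance-based growth kinetics at 80 h gave an AUC viability endpoint normalized to DMSO.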

Assay [16] is described as follows: ACEA_ER_AUC_viability: ACEA Biosciences xCELLigence Real-Time Cell Analysis on Estrogen Receptor Agonism for Viability (AID 2283782).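 Also: continuous compound exposure with impedance area under curve over 80 h; hit means loss of impedance signal meaning reduced cell growth or viability.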 A digest of the protocol:
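T-47D human breast cells in phenol red-free RPMI1640 with 10% charcoal-stripped FBS were dosed with an 8-point 1:4 dilution series from 100 uM top final concentration, in duplicate. Impedance-based growth was followed for 80 h; AUC analysed versus DMSO.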

Assay [17] in a line: STM_H9_OrnCyssISnorm_ratio: Stemina devTOX quickPredict H9 human embryonic stem cell (hESC)-based Assay for Ornithine (ORN):Cystine (CYSS) Ratio (AID 2283714). The method in brief: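 Undifferentiated H9 hESCs were exposed to compound for 72h with media and chemical replaced every 24h. Final 24-h conditioned media were deproteinized and analysed by UPLC-HRMS. ORN and CYSS peak areas were normalized to C13 internal standards and the ratio taken versus 0.1% DMSO.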

“And” between values parts separate entries of the source, which are not always exact repeats. Equal entries are not always repeated. Results filed as inconclusive are left out. A structure can be active in one record and inactive in another. The source made the active and inactive calls. The calls were made as follows: active = hit-call score of the fitted dose curve at least 0.9, where 1 is the maximum; inconclusive = response in the unintended direction; inactive = score below 0.9.

Luciferin 4-monooxygenase (Photinus pyralis), sequence (P08659 whole entry, looked up): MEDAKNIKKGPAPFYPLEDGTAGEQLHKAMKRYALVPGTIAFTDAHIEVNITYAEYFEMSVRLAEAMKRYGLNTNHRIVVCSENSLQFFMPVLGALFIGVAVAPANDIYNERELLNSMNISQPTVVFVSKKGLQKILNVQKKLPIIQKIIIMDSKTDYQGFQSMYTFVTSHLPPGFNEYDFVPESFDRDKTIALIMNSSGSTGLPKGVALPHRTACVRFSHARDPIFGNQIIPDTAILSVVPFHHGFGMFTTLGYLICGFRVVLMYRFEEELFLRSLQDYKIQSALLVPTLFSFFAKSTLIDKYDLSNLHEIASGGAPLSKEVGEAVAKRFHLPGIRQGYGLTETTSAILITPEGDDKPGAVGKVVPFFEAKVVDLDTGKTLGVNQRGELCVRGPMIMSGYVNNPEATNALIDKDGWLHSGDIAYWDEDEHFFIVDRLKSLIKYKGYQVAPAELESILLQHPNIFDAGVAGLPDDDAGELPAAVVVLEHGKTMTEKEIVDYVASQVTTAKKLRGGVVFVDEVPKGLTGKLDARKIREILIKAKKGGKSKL
Estrogen receptor (Homo sapiens), sequence (P03372 whole entry, looked up, the tested form may be a part): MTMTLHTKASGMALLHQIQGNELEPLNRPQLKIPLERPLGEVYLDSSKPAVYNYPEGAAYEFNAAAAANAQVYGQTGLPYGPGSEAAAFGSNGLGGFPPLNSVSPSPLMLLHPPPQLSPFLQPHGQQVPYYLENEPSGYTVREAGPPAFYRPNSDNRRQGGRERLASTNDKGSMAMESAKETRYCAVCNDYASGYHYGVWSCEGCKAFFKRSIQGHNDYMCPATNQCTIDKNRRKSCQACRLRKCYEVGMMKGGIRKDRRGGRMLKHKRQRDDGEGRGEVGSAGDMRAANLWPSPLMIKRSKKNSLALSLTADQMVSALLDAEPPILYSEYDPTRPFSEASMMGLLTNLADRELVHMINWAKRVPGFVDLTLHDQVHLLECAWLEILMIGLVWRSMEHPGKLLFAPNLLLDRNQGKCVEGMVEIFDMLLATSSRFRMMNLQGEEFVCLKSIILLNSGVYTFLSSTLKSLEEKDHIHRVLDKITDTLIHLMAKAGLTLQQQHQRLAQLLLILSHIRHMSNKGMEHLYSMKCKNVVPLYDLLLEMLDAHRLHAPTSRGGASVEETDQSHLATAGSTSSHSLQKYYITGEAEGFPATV
chicken Estrogen Receptor (ESR1), ESR1 (gene 396099), sequence (P06212 whole entry, looked up, the tested form may be a part): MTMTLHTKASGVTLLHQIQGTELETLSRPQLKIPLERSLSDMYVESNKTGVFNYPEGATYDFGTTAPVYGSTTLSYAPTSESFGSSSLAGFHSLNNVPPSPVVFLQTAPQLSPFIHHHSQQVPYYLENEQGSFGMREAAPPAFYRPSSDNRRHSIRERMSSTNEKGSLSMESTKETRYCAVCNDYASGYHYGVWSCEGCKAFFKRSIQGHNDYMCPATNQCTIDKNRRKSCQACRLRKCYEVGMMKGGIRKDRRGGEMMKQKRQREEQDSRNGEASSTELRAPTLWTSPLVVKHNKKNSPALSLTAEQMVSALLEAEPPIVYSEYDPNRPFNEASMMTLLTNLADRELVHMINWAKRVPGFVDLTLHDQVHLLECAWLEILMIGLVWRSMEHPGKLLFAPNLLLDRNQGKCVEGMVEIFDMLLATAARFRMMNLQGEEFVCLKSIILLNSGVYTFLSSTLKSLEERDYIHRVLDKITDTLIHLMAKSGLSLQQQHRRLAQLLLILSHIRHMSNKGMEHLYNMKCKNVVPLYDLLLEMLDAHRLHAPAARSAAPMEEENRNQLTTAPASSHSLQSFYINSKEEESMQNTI
zebrafish Estrogen Receptor (ESR1), esr1 (gene 259252), sequence (P57717 whole entry, looked up, the tested form may be a part): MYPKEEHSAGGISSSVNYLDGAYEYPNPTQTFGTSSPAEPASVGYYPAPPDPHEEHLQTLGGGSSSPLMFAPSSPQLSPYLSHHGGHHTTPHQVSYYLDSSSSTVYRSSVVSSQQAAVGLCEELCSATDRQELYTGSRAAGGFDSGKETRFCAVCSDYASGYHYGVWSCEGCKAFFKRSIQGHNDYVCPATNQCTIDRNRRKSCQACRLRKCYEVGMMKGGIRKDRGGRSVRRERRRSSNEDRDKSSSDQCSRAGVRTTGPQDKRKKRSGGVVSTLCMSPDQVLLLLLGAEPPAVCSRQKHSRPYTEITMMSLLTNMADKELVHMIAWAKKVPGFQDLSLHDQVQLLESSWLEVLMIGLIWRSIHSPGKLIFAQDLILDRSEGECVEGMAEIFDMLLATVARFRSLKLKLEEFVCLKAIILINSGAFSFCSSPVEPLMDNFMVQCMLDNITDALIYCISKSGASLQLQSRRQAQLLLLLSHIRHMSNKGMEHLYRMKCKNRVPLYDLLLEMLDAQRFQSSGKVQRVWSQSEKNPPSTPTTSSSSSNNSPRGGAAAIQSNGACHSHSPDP

With `O=C(c1ccc(O)cc1)c1ccc(O)cc1O`, the AC50 (in general, the concentration at which the activity in the assay is half-maximal) in [1] was 1560 nM (active); in assay [2], 2780 nM (active); in assay [3] it was 1760 nM (active); in assay [4] it was 1230 nM (active); in assay [5], 729 nM (active); in assay [6], 664 nM (active). The AC50 was 426 nM (active) in assay [7], 1280 nM (active) in assay [8], 1270 nM (active) in assay [9] and 879 nM (active) in assay [10].

As for `CCCCCCCC[N+](C)(CCCCCCCC)CCCCCCCC`, the AC50 in [11] was 23.7 µM (active); in assay [12], 7140 nM (active); in assay [13], 86 µM (active); in assay [14], 1030 nM (active); in [15] it was 925 nM (active); in [16] it was 1920 nM (active).

`Nc1ccc(N)c(Cl)c1`: the results for the AC50 in [17] and in assay [16] were 13500 nM (active) and 67800 nM (active), respectively.

Consider `O=S1(=O)OC(c2ccc(O)cc2)(c2ccc(O)cc2)c2ccccc21`, for which the AC50 in assay [11] was 24.9 µM (active) and 22.2 µM (active); in assay [12] it was 72000 nM (active); in [13], 36.6 µM (active) and 21.5 µM (active). The compound was called inactive in [12] and in [16].

On to `c1ccc2c(c1)ccc1cc3c(ccc4ccccc43)cc12`, for which the compound was classed as inactive in [11] and in assay [12]. The AC50 in assay [13] is 0.105 µM (active); in assay [14] it was 341 nM (active); in assay [15] it was 287 nM (active).

For the compound `CNC(=S)NN`, in assay [11], the AC50 was 22.5 µM (active). The result in [12], in [13], in assay [14], in assay [15] and in [16] was inactive.
